# Measurements published in ChEMBL document CHEMBL1961873, “Compounds: GSK PKIS; Assays: Nanosyn kinase panel” (2012).
# How the values were obtained:
# [1] = biological target: High affinity nerve growth factor receptor (Homo sapiens) (UniProt P04629); conditions: at 1 µM;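 further: each value is the mean percent inhibition of TRKA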
# [2] = biological target: BDNF/NT-3 growth factors receptor (Homo sapiens) (UniProt Q16620); conditions: at 0.1 µM
# [3] = biological target: BDNF/NT-3 growth factors receptor (Homo sapiens) (UniProt Q16620); conditions: at 1 µM
# [4] = biological target: NT-3 growth factor receptor (Homo sapiens) (UniProt Q16288); conditions: at 0.1 µM
# NT-3 growth factor receptor (Homo sapiens), sequence (Q16288 32-839 limits assumed): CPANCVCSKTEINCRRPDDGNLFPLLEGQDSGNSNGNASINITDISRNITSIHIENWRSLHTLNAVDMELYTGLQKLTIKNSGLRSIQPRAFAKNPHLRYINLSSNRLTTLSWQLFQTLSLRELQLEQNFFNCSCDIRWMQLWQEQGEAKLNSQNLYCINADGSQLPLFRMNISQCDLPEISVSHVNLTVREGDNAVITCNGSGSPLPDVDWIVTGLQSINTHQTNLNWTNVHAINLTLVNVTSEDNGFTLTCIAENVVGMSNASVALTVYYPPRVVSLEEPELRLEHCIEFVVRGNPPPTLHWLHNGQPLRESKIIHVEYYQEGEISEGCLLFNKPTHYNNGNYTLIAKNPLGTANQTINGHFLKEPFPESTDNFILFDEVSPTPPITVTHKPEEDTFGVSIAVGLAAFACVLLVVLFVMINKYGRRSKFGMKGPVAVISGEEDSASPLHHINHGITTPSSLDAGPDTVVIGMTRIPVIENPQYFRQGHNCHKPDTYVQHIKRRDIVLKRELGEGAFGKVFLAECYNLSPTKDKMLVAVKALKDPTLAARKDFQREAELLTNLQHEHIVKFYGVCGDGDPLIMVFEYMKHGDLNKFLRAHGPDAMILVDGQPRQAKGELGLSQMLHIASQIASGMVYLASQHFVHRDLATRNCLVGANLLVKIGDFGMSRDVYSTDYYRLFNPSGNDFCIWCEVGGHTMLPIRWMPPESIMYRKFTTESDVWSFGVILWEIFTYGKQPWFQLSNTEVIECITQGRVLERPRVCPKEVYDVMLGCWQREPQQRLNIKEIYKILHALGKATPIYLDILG
# [5] = biological target: NT-3 growth factor receptor (Homo sapiens) (UniProt Q16288); conditions: at 1 µM
# [6] = biological target: T1, Tyrosine-protein kinase TXK (Homo sapiens) (UniProt P42681); conditions: at 0.1 µM
# T1 sequence (whole entry): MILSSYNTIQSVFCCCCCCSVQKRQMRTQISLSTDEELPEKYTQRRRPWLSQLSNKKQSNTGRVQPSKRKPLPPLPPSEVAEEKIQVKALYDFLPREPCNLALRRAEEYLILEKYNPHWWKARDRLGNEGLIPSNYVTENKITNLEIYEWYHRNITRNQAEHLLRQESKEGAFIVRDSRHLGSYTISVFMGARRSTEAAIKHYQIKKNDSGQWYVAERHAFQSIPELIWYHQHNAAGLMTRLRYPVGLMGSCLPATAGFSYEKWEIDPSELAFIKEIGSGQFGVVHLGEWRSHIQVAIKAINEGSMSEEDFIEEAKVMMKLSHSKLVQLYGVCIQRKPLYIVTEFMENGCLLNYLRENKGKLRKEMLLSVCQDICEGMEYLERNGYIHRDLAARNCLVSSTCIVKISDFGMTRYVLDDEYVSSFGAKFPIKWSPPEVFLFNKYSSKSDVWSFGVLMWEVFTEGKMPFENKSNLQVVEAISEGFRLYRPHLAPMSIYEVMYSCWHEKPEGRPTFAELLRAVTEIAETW
# [7] = biological target: T1, Tyrosine-protein kinase TXK (Homo sapiens); conditions: at 1 µM
# [8] = biological target: Non-receptor tyrosine-protein kinase TYK2 (Homo sapiens) (UniProt P29597); conditions: at 0.1 µM;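 further: each value is a mean of the inhibition readings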
# Non-receptor tyrosine-protein kinase TYK2 (Homo sapiens), sequence (P29597 whole entry): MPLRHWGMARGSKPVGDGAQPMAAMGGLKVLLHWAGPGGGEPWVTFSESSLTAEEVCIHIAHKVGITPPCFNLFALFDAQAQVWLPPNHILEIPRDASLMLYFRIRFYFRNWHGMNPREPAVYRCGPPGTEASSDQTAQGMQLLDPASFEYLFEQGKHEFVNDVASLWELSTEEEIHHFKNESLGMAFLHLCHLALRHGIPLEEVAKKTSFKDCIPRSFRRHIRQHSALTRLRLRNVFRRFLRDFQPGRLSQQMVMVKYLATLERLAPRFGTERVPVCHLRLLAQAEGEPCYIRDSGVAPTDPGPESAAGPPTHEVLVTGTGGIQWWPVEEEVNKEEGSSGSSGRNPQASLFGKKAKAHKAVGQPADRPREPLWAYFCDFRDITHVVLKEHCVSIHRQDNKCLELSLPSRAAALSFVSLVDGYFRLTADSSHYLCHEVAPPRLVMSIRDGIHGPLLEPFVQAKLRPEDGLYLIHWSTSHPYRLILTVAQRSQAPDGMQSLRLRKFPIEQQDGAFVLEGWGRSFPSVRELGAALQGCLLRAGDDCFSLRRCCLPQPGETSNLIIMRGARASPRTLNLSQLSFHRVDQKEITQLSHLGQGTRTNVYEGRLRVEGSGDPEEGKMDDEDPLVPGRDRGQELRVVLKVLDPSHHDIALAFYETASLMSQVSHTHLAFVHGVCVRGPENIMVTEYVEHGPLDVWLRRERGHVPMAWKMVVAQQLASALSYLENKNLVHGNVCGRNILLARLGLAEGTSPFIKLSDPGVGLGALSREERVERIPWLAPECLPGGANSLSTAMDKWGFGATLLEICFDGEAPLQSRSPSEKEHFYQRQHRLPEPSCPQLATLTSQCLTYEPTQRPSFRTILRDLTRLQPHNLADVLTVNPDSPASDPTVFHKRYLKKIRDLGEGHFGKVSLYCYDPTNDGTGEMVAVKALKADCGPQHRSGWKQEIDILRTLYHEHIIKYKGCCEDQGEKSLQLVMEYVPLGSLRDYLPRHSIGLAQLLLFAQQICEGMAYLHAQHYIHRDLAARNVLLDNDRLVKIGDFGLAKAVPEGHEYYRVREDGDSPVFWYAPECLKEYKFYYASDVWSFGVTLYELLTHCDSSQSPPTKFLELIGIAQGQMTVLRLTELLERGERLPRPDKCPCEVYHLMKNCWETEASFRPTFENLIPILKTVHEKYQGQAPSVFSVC
# [9] = biological target: T2, Dual specificity protein kinase TTK (Homo sapiens) (UniProt P33981); conditions: at 1 µM;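 further: reported figures are mean TTK inhibition at 1 µM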
# T2 sequence (whole entry): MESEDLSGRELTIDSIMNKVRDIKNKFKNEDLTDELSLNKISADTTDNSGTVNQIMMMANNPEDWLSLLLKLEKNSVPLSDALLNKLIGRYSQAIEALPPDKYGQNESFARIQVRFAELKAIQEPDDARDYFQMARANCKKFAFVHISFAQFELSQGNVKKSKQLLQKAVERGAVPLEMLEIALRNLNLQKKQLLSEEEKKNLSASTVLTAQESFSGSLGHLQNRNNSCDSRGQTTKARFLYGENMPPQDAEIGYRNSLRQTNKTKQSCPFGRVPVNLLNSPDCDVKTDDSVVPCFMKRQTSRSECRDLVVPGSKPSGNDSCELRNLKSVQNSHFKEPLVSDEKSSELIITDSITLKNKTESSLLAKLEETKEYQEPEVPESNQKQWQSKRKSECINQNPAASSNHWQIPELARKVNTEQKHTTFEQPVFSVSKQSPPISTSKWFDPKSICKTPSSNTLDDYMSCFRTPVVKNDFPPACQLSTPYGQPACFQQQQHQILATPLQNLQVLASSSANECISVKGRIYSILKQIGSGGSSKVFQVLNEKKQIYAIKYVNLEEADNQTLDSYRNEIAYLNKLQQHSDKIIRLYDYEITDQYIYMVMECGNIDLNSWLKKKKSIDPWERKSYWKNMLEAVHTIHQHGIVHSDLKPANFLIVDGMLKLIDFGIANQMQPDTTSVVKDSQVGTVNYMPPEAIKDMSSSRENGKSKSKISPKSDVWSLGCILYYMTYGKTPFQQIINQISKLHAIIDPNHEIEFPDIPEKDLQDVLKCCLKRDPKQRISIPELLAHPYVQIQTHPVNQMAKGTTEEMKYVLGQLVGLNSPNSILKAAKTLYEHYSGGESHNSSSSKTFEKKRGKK
# [10] = biological target: T3, Aurora kinase A (Homo sapiens) (UniProt O14965); conditions: at 0.1 µM
# T3 sequence (whole entry): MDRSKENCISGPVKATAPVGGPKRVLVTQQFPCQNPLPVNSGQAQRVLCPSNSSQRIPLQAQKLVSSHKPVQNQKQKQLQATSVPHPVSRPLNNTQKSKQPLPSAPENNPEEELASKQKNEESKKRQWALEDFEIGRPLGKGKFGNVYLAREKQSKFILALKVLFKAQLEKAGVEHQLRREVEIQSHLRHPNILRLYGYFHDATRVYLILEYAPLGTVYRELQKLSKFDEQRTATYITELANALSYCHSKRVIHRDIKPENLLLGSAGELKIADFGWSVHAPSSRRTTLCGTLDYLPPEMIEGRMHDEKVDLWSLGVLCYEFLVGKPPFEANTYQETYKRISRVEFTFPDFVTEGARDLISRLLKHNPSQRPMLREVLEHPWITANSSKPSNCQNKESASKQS
# [11] = biological target: T3, Aurora kinase A (Homo sapiens); conditions: at 1 µM
# [12] = biological target: Aurora kinase B (Homo sapiens) (UniProt Q96GD4); conditions: at 0.1 µM
# [13] = biological target: Aurora kinase B (Homo sapiens) (UniProt Q96GD4); conditions: at 1 µM
# [14] = biological target: T4, Aurora kinase C (Homo sapiens) (UniProt Q9UQB9); conditions: at 0.1 µM
# T4 sequence (whole entry): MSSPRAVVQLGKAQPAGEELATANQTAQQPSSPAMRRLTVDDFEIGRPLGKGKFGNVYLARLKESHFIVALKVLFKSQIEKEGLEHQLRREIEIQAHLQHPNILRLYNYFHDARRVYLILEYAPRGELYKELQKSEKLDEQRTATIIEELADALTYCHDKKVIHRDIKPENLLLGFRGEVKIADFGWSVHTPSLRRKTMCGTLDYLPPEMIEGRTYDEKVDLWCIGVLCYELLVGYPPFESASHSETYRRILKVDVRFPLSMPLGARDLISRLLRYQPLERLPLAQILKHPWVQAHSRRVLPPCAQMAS
# [15] = biological target: T4, Aurora kinase C (Homo sapiens); conditions: at 1 µM
# [16] = biological target: Serine/threonine-protein kinase 10 (Homo sapiens) (UniProt O94804); conditions: at 0.1 µM
# Serine/threonine-protein kinase 10 (Homo sapiens), sequence (O94804 whole entry, looked up): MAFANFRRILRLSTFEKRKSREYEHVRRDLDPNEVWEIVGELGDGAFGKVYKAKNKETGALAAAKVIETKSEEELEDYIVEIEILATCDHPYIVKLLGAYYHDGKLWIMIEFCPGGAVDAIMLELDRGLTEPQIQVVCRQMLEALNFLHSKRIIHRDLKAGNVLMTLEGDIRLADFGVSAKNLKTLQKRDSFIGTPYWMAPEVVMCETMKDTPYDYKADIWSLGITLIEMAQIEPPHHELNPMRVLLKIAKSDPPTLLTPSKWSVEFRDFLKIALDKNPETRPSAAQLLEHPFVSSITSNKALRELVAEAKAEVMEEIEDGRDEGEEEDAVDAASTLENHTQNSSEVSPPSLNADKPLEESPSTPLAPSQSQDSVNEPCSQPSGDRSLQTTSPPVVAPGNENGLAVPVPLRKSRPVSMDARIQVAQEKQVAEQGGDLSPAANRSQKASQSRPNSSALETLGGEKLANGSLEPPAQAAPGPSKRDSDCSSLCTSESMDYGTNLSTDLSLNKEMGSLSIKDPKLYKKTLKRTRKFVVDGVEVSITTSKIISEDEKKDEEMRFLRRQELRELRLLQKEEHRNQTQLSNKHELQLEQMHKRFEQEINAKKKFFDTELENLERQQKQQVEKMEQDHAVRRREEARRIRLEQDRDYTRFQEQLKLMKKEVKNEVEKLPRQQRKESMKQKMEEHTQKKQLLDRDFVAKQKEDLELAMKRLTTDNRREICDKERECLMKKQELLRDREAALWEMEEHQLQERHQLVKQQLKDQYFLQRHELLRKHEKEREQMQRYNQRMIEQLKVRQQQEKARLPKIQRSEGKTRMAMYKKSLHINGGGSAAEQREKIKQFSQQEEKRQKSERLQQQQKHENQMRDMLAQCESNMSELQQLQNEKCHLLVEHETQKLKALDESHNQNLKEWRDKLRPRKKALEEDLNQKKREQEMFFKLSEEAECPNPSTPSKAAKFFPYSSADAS
# [17] = biological target: Serine/threonine-protein kinase 10 (Homo sapiens) (UniProt O94804); conditions: at 1 µM
# [18] = biological target: T5, Mitogen-activated protein kinase kinase kinase kinase 2 (Homo sapiens) (UniProt Q12851); conditions: at 0.1 µM
# T5 sequence (whole entry): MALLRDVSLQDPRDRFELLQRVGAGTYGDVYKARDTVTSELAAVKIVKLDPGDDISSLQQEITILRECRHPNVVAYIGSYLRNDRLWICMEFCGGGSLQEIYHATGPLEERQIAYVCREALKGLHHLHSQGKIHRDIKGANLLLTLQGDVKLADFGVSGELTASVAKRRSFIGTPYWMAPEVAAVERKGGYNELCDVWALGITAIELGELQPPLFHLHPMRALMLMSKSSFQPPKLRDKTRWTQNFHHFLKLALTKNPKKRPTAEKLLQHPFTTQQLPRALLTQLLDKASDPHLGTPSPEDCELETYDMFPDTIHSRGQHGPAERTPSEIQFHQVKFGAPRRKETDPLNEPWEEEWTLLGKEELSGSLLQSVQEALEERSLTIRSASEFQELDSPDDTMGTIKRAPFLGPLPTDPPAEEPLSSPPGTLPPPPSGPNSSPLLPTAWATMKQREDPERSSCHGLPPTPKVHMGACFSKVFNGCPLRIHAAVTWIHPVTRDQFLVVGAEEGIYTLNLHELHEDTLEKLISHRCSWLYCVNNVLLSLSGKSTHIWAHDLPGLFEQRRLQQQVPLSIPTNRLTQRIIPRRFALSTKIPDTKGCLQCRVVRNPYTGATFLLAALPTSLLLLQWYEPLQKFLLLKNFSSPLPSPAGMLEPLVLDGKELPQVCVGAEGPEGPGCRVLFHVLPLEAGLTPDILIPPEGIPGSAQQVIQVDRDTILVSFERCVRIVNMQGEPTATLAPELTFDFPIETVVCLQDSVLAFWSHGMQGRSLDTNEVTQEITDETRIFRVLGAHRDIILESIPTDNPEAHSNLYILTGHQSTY
# [19] = biological target: T5, Mitogen-activated protein kinase kinase kinase kinase 2 (Homo sapiens); conditions: at 1 µM
# [20] = biological target: Mitogen-activated protein kinase kinase kinase kinase 4 (Homo sapiens) (UniProt O95819); conditions: at 0.1 µM
# Mitogen-activated protein kinase kinase kinase kinase 4 (Homo sapiens), sequence (O95819 2-1239 limits assumed): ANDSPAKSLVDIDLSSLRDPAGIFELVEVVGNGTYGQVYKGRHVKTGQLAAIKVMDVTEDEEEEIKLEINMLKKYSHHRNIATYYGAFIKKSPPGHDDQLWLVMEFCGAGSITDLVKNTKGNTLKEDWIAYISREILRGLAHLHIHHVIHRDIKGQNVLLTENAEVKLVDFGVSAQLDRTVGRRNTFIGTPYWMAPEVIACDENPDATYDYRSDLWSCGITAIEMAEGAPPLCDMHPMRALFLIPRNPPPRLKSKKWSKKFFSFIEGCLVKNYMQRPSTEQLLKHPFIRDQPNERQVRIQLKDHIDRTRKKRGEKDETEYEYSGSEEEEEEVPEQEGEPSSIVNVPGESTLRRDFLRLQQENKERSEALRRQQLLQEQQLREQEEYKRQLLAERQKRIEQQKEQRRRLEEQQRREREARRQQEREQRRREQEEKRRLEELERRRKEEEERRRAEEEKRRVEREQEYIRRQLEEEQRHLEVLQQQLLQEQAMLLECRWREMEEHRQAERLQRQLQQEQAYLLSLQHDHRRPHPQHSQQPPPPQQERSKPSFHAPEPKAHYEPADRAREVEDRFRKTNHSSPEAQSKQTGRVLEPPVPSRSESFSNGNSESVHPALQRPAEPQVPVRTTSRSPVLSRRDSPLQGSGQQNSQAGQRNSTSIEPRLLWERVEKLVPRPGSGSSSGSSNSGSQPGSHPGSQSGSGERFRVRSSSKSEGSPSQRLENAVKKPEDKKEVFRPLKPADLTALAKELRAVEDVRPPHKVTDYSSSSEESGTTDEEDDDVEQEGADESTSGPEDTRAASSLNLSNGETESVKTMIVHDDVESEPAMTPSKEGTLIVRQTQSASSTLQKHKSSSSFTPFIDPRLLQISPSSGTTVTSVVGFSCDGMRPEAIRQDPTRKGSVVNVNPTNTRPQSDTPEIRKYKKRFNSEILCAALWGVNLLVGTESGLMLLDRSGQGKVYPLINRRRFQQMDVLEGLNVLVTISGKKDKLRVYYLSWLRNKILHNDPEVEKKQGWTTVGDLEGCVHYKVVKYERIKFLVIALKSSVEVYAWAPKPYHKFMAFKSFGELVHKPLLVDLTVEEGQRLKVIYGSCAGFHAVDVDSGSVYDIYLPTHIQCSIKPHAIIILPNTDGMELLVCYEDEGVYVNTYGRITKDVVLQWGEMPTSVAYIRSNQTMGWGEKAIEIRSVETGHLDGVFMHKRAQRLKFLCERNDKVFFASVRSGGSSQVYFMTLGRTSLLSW
# High affinity nerve growth factor receptor (Homo sapiens), sequence (P04629 33-796 limits assumed): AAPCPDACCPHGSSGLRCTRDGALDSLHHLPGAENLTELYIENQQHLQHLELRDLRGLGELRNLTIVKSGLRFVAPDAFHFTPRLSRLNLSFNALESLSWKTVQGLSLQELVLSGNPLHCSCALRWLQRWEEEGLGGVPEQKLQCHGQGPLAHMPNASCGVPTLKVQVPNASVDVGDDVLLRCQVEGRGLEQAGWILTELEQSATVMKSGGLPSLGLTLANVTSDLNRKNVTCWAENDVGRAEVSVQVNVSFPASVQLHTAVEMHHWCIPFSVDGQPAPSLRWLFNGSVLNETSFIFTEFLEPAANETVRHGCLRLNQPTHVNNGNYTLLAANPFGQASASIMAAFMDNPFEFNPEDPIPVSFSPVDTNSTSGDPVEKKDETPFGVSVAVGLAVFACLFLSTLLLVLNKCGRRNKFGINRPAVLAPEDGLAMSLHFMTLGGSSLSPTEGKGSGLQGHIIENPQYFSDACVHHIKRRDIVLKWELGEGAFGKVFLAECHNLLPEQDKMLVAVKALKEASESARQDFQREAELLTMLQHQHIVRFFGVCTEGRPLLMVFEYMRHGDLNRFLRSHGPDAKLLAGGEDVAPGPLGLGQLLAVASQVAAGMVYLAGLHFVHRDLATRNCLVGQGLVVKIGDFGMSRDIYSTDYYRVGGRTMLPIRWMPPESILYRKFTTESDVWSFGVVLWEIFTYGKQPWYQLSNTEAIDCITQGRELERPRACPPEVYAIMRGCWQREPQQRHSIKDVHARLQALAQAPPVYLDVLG
SMILES,inhibition [1],inhibition [2],inhibition [3],inhibition [4],inhibition [5],inhibition [6],inhibition [7],inhibition [8],inhibition [9],inhibition [10],inhibition [11],inhibition [12],inhibition [13],inhibition [14],inhibition [15],inhibition [16],inhibition [17],inhibition [18],inhibition [19],inhibition [20]
CCn1c(-c2nonc2N)nc2ccccc21,2.11%,1.05%,-0.82%,0.03%,0.89%,3.75%,6.72%,-1.66%,7.51%,2.42%,7.95%,0.55%,5.64%,-0.58%,11.2%,2.59%,6.5%,0.98%,3.67%,4.69%
Cc1cccc2c1NC(=O)/C2=N\Nc1ccc(S(N)(=O)=O)cc1,1.49%,2.26%,1.7%,0.44%,6.52%,4.98%,6.66%,-2.96%,9.17%,3.73%,8.68%,3.31%,7.09%,2.56%,12.1%,3.27%,4.33%,0.93%,0.8%,10.1%
Cc1ccc(O)cc1Nc1ccnc2cc(-c3ccccn3)ccc12,4.34%,1.78%,2.4%,3.76%,4.64%,42%,82.3%,-4.79%,7.97%,2.82%,17.7%,9.57%,43.9%,6.76%,60.6%,11.1%,47.6%,3.74%,26.4%,26.7%
COC(=O)Nc1nc2ccc(S(=O)(=O)c3ccc(NC(=O)Nc4cc(C(F)(F)F)ccc4F)cc3)cc2[nH]1,2.05%,0.88%,3.21%,1.98%,3.91%,2.55%,4.65%,-1.55%,10.5%,3.13%,8.25%,3.7%,7.15%,0.87%,14.1%,3.49%,10.6%,-0.09%,1.67%,2.49%
CCn1c(-c2nonc2N)nc2c(C#CC(C)(C)O)ncc(OC3CCNCC3)c21,3.24%,1.42%,1.02%,2.31%,-0.14%,6.03%,3.86%,0.42%,7.59%,4.24%,0.96%,2.65%,1.85%,1.48%,3.1%,3.27%,11.2%,2.3%,3.12%,2.72%
COc1cc(/C=N/Nc2ncnc3[nH]ncc23)ccc1O,3.15%,3.49%,10.7%,2.95%,11.2%,5.2%,24.9%,-2.44%,13.4%,6.3%,55.1%,9.45%,42.1%,6.8%,66%,5.88%,19.5%,1.7%,9.66%,7.81%
O=S(=O)(CCNCc1ccc(-c2ccc3ncnc(Nc4ccc(OCc5cccc(F)c5)c(Cl)c4)c3c2)o1)c1ccccc1,1.84%,3.5%,5.72%,3.32%,5.45%,-1.02%,5.43%,-1.8%,9.69%,6.02%,6.24%,5.41%,11.8%,2.93%,10.2%,9.92%,17.5%,2.04%,5.59%,4.02%
COc1ccc(-c2oc3ncnc(N)c3c2-c2ccc(NC(=O)Nc3cc(C(F)(F)F)ccc3F)cc2)cc1,98.4%,88.4%,101%,87.2%,98.5%,3.68%,8.48%,-5.26%,14.6%,1.73%,49.5%,8.53%,46.2%,3.56%,76.2%,49.5%,91.3%,8.42%,47.2%,5.29%
CC(C)COC(=O)c1ccc2c(c1)/C(=C/Nc1ccc(S(N)(=O)=O)cc1)C(=O)N2,30.4%,6.02%,40.2%,8.8%,48.5%,1.73%,4.75%,3.35%,70.1%,3.84%,61%,6.97%,48%,4.05%,82.9%,-1.08%,12.6%,2.95%,14.3%,14.5%
COC(=O)c1sc(-n2cnc3cc(OC)c(OC)cc32)cc1OCc1ccccc1C(F)(F)F,3.03%,5.22%,14.9%,3.71%,16.9%,2.16%,7.15%,-1.4%,17.2%,4.18%,32.2%,13.9%,54.5%,5.23%,54.9%,6.81%,21.6%,-0.16%,3.42%,6.34%
Cc1ccc2c(-c3ccnc(Nc4ccccc4)n3)c(-c3ccc(F)cc3)nn2n1,31.6%,5.12%,20.2%,4.3%,11.8%,8.09%,31.4%,-4.65%,6.11%,3.75%,16.4%,-4.16%,12.9%,2.67%,25.2%,7.71%,22.8%,0.67%,3.98%,12.3%
